Measured values: PubChem BioAssay (NCI)
This is part of a sample that, as a whole, favours compounds with a hit. Of some 83,000 tested, about 20% had one in any assay.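 In brief: 96-well plates, 48 h treatment, single concentration, percent growth endpoint.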 Calls of active or inactive are those of the source. Rule for the calls: active = growth percent below 10; inactive = the rest.

Key:
Assay in all cases: NCI-60 one-dose screen, 48 h (100 = growth as untreated, 0 = no growth, -100 = all killed)
Settings in all cases: 10 µM unless noted
[1] = tested on: NCI-H23 lung
[2] = tested on: NCI-H226 lung
[3] = tested on: NCI-H322M lung
[4] = tested on: HOP-62 NSCLC
[5] = tested on: NCI-H460 lung
[6] = tested on: NCI-H522 lung
[7] = tested on: A549/ATCC NSCLC
[8] = tested on: 786-0 renal
[9] = tested on: COLO 205 colon
[10] = tested on: DU-145 prostate
[11] = tested on: K-562 leukemia
[12] = tested on: MDA-MB-231 breast
[13] = tested on: RXF 393 renal
[14] = tested on: SF-268 CNS
[15] = tested on: SF-295 CNS
[16] = tested on: SF-539 CNS
[17] = tested on: UACC-257 melanoma
[18] = tested on: M14 melanoma
[19] = tested on: HCT-15 colon
[20] = tested on: MALME-3M melanoma

Measured: growth

O[C@@H]1Cc2ccc3ccccc3c2N[C@H](c2ccoc2)C1
inactive: [1] 96.6% | [2] 93.5% | [3] 112% | [4] 98.8% | [5] 116% | [6] 94.8% | [7] 100% | [8] 108% | [9] 107% | [10] 112% | [11] 102% | [12] 96.2% | [13] 108% | [14] 105% | [15] 110% | [16] 93.6% | [17] 105% | [18] 101% | [19] 111%

CCOC(=O)C(Cc1ccccc1)(C(=O)OCC)C(Br)C(=O)c1ccccc1 (stereo not given)
inactive: [1] 84.4% | [2] 88% | [3] 83.9% | [4] 95.6% | [5] 93% | [6] 22.5% | [7] 80.2% | [8] 50% | [9] 63% | [10] 93% | [20] 54.2% | [12] 64.2% | [13] 75.5% | [14] 88% | [15] 94.5% | [16] 105% | [17] 70.9% | [18] 84.1%

COc1cc(C(=O)/C=C/c2cccnc2Nc2ccccc2)cc(OC)c1OC
active: [1] -35.3% | [2] -96.2% | [3] 7.04% | [4] -74.2% | [5] -40.4% | [6] -68.7% | [7] 2.67% | [8] -83.1% | [9] -87.5% | [10] -98.9% | [20] -71.5% | [12] -61.1% | [13] -97.4% | [14] -81.1% | [16] -54.8% | [17] -88.2% | [18] -70% | [19] -33.7%
inactive: [15] 17.3%

O=C(Nc1nc2ccccc2s1)c1cc(-c2ccc(F)cc2)n2nc(-c3ccccc3)cc2n1
inactive: [1] 68.7% | [2] 89.1% | [3] 60.1% | [4] 63.8% | [5] 29.3% | [6] 101% | [7] 51.2% | [8] 11.7% | [9] 65.2% | [10] 89.1% | [11] 59.1% | [12] 64.6% | [13] 121% | [15] 40.3% | [16] 63.8% | [17] 69% | [18] 79.2% | [19] 53.7%

COc1ccc2nc(NC(=O)c3cc(-c4ccc(F)cc4)n4nc(-c5ccccc5)cc4n3)sc2c1
inactive: [1] 53.6% | [2] 84% | [3] 82.8% | [4] 61.4% | [5] 79.2% | [6] 95.8% | [7] 77.1% | [8] 90.8% | [9] 76.3% | [10] 78.1% | [11] 93.5% | [12] 72.8% | [13] 118% | [15] 61.6% | [16] 66.6% | [17] 80% | [18] 81.9% | [19] 90%

COc1ccc(-c2csc(NC(=O)c3cc(O)c(O)c(O)c3)n2)cc1
inactive: [1] 78.5% | [2] 82.3% | [3] 76.9% | [4] 64.8% | [5] 53.7% | [7] 58.6% | [8] 64.4% | [9] 91.4% | [10] 65.2% | [11] 44.8% | [12] 56% | [14] 54.5% | [15] 73.4% | [16] 62.7% | [17] 87.3% | [18] 63.2% | [19] 30.4%
active: [6] -22.9%

N#Cc1cccc(/C=C(/C(=O)c2ccccc2)c2ccccc2)c1
inactive: [1] 81.2% | [2] 71.7% | [3] 77.8% | [4] 94.5% | [5] 77.5% | [6] 57.8% | [7] 62.8% | [8] 76.2% | [9] 96.8% | [10] 37% | [12] 54.5% | [14] 51.1% | [15] 63.5% | [16] 91.9% | [17] 43.1% | [18] 58.8% | [19] 18.9%
active: [11] 1.89%

COc1ccc(COC(C)=O)cc1
inactive: [1] 113% | [2] 104% | [3] 112% | [4] 101% | [5] 111% | [6] 118% | [7] 100% | [8] 99.4% | [9] 127% | [10] 110% | [11] 103% | [12] 125% | [13] 108% | [14] 101% | [15] 116% | [16] 107% | [17] 109% | [18] 108% | [19] 97.6%

O=C(/C(=C/c1ccc([N+](=O)[O-])cc1)c1ccccc1)c1ccccc1
inactive: [1] 67.1% | [2] 56.6% | [3] 74.3% | [4] 88.9% | [5] 65.6% | [6] 31.4% | [7] 48.7% | [8] 65.3% | [9] 87.6% | [10] 23.4% | [12] 53.6% | [14] 27.8% | [15] 67.5% | [16] 83% | [17] 41.1% | [18] 51.6% | [19] 14.6%
active: [11] 3.83%
